PubChem BioAssay AID588849 (Broad Institute, 2011)
Entries with a potency or affinity are not part of this list. Calls of active or inactive are those of the source. The rule behind the calls is not given here.

target: CAAX prenyl protease 2 (Homo sapiens) (UniProt Q9Y256); assay: human Rce1 protease inhibitors, dose response, biochemical, yeast membranes, quenched-peptide fluorescence, cherry-pick (AID 588849); conditions: yeast membrane fractions expressing human Rce1, quenched-peptide fluorescence, 4 h; series mostly up to 10 µM
Sequence (Q9Y256 whole entry, looked up): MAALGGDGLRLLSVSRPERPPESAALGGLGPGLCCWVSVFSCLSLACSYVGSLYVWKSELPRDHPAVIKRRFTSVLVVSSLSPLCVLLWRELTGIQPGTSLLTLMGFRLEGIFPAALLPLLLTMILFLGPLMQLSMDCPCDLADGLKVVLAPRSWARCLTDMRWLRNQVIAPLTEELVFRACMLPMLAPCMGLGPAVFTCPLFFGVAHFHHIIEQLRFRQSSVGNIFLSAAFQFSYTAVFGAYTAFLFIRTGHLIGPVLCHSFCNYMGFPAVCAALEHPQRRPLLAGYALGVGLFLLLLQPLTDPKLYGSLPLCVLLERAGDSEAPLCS

outcome, inactive:
CN(C)CCN(C(=O)c1ccc2ccccc2c1)c1nc2ccc(Br)cc2s1, C#CCNC(=O)C1=C[C@@H](C2CCCCC2)C[C@@H](OCc2ccc(CO)cc2)O1, CC(C)c1c(C(=O)N/N=C/c2c[nH]c3ccccc23)nnn1-c1nonc1N, CCCCCCCCCCOC(=O)Cn1c(COc2ccc(C)cc2)[n+](C)c2ccccc21, c1ccn2cc(-c3ccc4c(c3)OCCO4)nc2c1, CCC(C)(C)c1ccc(OCCCC[n+]2cccc(C)c2C)c(C(C)(C)CC)c1, CCCOc1ccccc1C(=O)NCCCC(=O)O, CC(C)c1ccc(/C=C2\SC(=S)N(CCC(=O)NCCCn3ccnc3)C2=O)cc1, CCOC(=O)C[C@H]1c2ccccc2S(=O)(=O)N1Cc1cc(OC)c(OC)c(OC)c1, CC1=NN(c2ccccc2)C(=O)/C1=C\c1ccc(Br)s1, O=C(c1cn(-c2ccccc2)nc1-c1cccs1)N1CCN(c2ccccc2)CC1, COc1cccc2c(=O)c(C(=O)O)c[nH]c12, COc1ccc(-n2nc(C(=O)NCC(=O)N3CCC(C)CC3)c3ccccc3c2=O)cc1, CC1(c2ccc(OCC#N)cc2)C=C(c2ccc(OCC#N)cc2)n2nc(C(F)(F)F)nc2N1 (configuration not stated), CCCCCCSc1cc(-c2nc3cc(C)ccn3c2NCCCC)ccc1OC, C[C@@]12CCC=C[C@H]1[C@H](c1ccc(/C=C/c3ccccc3)cc1F)N(Cc1ccccc1)C2=O, CN(C)CCNc1ncnc2oc(-c3ccccc3)c(-c3ccccc3)c12
